# Data: PubChem BioAssay (Tox21)
# Inconclusive results are not listed. Where a call stands in place of a potency, no number is given. Unmarked numbers belong to inactive results. Activity calls are given as the source filed them. Unless noted, the call rests on the fitted dose curve; in most records, active means well fitted curve in the direction sought with a large enough effect in the repeat runs; inconclusive means weak or mixed curves; inactive means no such curve, though single readings can be large; an effect the other way counts as inactive or inconclusive.
# Assays:
# [1] = qHTS assay to identify small molecule agonists of the vitamin D receptor (VDR) signaling pathway - cell viability counter screen (AID 743224); further: series mostly up to about 63 µM; nearly all actives have a fitted effect of over 50% in size
# Method in brief: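 VDR-bla cells, 4 h after plating, exposed to compounds for 16 h at 37C; viability then read in the same wells as CellTiter-Glo luminescence after 30 min at room temperature, following the bla FRET read.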
# [2] = qHTS assay to identify small molecule antagonists of the vitamin D receptor (VDR) signaling pathway - cell viability counter screen (AID 743225); further: nearly all actives have a fitted effect of over 50% in size
# Method in brief: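 Same-well multiplex: following 16 h treatment of HEK 293T cells carrying a UAS-driven beta-lactamase reporter with compound and agonist (3 nM final), and a 2 h FRET substrate step, CellTiter-Glo was added and luminescence read after 30 min.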
# [3] = qHTS assay to identify small molecule agonists of the NFkB signaling pathway (AID 1159509; active means well fitted curve in the direction sought with a large enough effect in the signal ratio in the repeat runs, not every such curve was filed as active; the % refers to the signal ratio; further: series mostly up to about 61 µM)
# Method in brief: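 After overnight attachment, reporter cells received test compounds, DMSO or positive controls and were incubated 5 hr at 37 C. FRET substrate was then added for 1.5 hr at room temperature before dual-emission fluorescence reading.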
# [4] = qHTS assay to identify small molecule agonists of the NFkB signaling pathway - cell viability counter screen (AID 1159515; calls by dose curve; further: series mostly up to about 61 µM; nearly all actives have a fitted effect of over 55% in size)
# Method in brief: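 NFkB-bla ME-180 cells, 2,000/well, plated overnight at 37 C; compound added for 5 hr at 37 C. Viability read in the same wells as the bla reporter, by CellTiter-Glo luminescence after 30 min at room temperature.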
# [5] = qHTS assay to identify small molecule agonists of the endoplasmic reticulum stress response signaling pathway (AID 1159516; active means well fitted activation curve with a large enough effect in the signal ratio in the repeat runs, not every such curve was filed as active; the % refers to the signal ratio)
# Method in brief: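 CellSensor ESRE-bla HeLa cells, 1,500 per well, plated overnight, then exposed to compounds for 5 hr at 37 C. Beta-lactamase reporter read with LiveBLAzer B/G FRET substrate after 2 hr at room temperature, 405 nm excitation, 460 and 530 nm emission.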
# [6] = qHTS assay to identify small molecule agonists of the endoplasmic reticulum stress response signaling pathway - cell viability counter screen (AID 1159517; calls by dose curve;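 further: HeLa cells carrying an ER stress response element beta-lactamase reporter; series mostly up to about 61 µM; nearly all actives have a fitted effect of over 50% in size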)
# Method in brief: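 Cells, HeLa ESRE-bla; density, 1,500/well; dosing, 5 hr at 37 C, 5% CO2; readout, CellTiter-Glo luminescence after 30 min RT.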
# [7] = qHTS assay to identify small molecule antagonists of the retinoid-related orphan receptor gamma (ROR-gamma) signaling pathway - cell viability counter screen (AID 1159520); further: nearly all actives have a fitted effect of over 50% in size
# Method in brief: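 Cytotoxicity was read from cellular ATP (CellTiter-Glo luminescence) after 16 hr at 37 C with 1 uM doxycycline induction. The inducer was added 2 hr after compound transfer to Tet-on ROR gamma CHO cells.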
# [8] = biological target: Nuclear receptor ROR-gamma (Homo sapiens) (UniProt P51449); assay: qHTS assay to identify small molecule antagonists of the retinoid-related orphan receptor gamma (ROR-gamma) signaling pathway (AID 1159521; further: nearly all actives have a fitted effect of over 50% in size; further: potency means the concentration at half of the fitted maximal effect)
# Method in brief: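 Inducible-expression reporter assay: doxycycline (1 uM final) switched on RORγ in CHO cells bearing a ROR response element-luciferase construct, with test compounds present from 2 h beforehand. Decreased luminescence after 16 h defined antagonist activity.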
# [9] = qHTS assay to identify small molecule agonists of the AP-1 signaling pathway (AID 1159526; calls by dose curve)
# [10] = qHTS assay to identify small molecule agonists of the AP-1 signaling pathway - cell viability counter screen (AID 1159525; calls by dose curve; further: nearly all actives have a fitted effect of over 55% in size)
# Method in brief: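 Luminescent ATP readout (Cell Titer Glo, 30 min RT), normalised to DMSO and tetra n-octyl ammonium bromide controls. Cells were ME-180 AP-1-bla in 0.5% dialyzed FBS Opti-MEM, with a 5 h, 37 °C compound exposure.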
SMILES,outcome [1],outcome [2],outcome [3],outcome [4],outcome [5],outcome [6],Potency [7],Potency [8],Potency [9],outcome [10]
O=c1c2ccccc2oc2ccccc12,inactive,inactive,inactive,inactive,inactive,inactive,inactive,inactive,inactive,–
CCCCOc1ccc(N)cc1,inactive,inactive,inactive,inactive,inactive,inactive,inactive,inactive,inactive,–
C[C@H](N)C(=O)N[C@@H](C)C(=O)NC1[C@H]2CN(c3nc4c(cc3F)c(=O)c(C(=O)O)cn4-c3ccc(F)cc3F)C[C@@H]12 (stereo partly specified),inactive,inactive,inactive,inactive,inactive,inactive,inactive,inactive,inactive,–
C=CCCC,inactive,inactive,inactive,inactive,inactive,–,inactive,inactive,inactive,inactive
CCCCCCCCCCCCSC#N,inactive,inactive,inactive,inactive,inactive,–,inactive,inactive,inactive,inactive
Clc1ccccc1-c1nc(-c2ccncc2)no1,inactive,inactive,inactive,inactive,inactive,–,inactive,inactive,inactive,inactive
NC(=O)c1cc[n+](CC2=C(C(=O)[O-])N3C(=O)[C@@H](NC(=O)Cc4cccs4)[C@H]3SC2)cc1,inactive,–,inactive,inactive,inactive,–,inactive,inactive,inactive,inactive
CCOC(OCC)OCC,inactive,inactive,inactive,inactive,inactive,–,inactive,inactive,inactive,inactive
NC(=O)c1ccccc1C(N)=O,inactive,inactive,inactive,inactive,inactive,–,inactive,inactive,inactive,inactive
O=C(Nc1ccc2c(c1)Cc1ccccc1-2)C(F)(F)F,inactive,inactive,inactive,inactive,inactive,–,inactive,inactive,inactive,inactive
Cc1ccc(NC(=O)c2ccc(CN3CCN(C)CC3)cc2)cc1Nc1nccc(-c2cccnc2)n1,–,–,inactive,inactive,inactive,–,inactive,inactive,inactive,–
Cc1ccc2ccccc2c1[N+](=O)[O-],inactive,inactive,inactive,inactive,inactive,–,inactive,inactive,inactive,inactive
CCCCOC(=O)CC#N,inactive,inactive,inactive,inactive,inactive,–,inactive,inactive,inactive,inactive
CO[C@@H]1COCC[C@@H]1N[C@@H]1CC[C@@](C(=O)N2CCc3ncc(C(F)(F)F)cc3C2)(C(C)C)C1,inactive,inactive,inactive,inactive,inactive,–,inactive,inactive,inactive,inactive
O=C(O)c1ccccc1[N+](=O)[O-],inactive,inactive,inactive,inactive,inactive,–,inactive,inactive,inactive,inactive
CC(C)=CCCC(C)C=O (stereo unspecified),inactive,inactive,inactive,inactive,inactive,–,inactive,inactive,inactive,–
Cc1c(-c2cccnc2)c2ccccc2n1CCCCC(=O)O,inactive,inactive,inactive,inactive,inactive,–,inactive,inactive,inactive,inactive
O=C(OCCN1CCOCC1)c1cccnc1Nc1cccc(C(F)(F)F)c1,inactive,inactive,inactive,inactive,inactive,–,inactive,inactive,inactive,inactive
CCOCCn1c(N2CCCN(C)CC2)nc2ccccc21,inactive,inactive,inactive,inactive,inactive,–,inactive,inactive,inactive,inactive
CCOc1ccc(NC(C)=O)cc1N,inactive,inactive,inactive,inactive,inactive,–,inactive,inactive,inactive,inactive
CC(CCl)OC(C)CCl (stereo unspecified),inactive,inactive,inactive,inactive,inactive,–,inactive,inactive,inactive,inactive
C(/C=C/C=C/Nc1ccccc1)=Nc1ccccc1,inactive,inactive,inactive,inactive,inactive,–,inactive,inactive,inactive,inactive
CCOc1ccccc1O,inactive,inactive,inactive,inactive,inactive,–,inactive,inactive,inactive,inactive
C[C@]12CCC(=O)C=C1[C@@H]1C[C@@H]1[C@H]1[C@@H]3[C@@H]4C[C@@H]4[C@@]4(CCC(=O)O4)[C@@]3(C)CC[C@@H]12,inactive,inactive,inactive,inactive,inactive,–,inactive,7.5 µM (active),inactive,inactive
